The record followed here is PubChem BioAssay AID602124 (The Scripps Research Institute Molecular Screening Center, 2011).

Among all 1,300 compounds or so, about 630 (48%) were called active. Rule as the data show it: active = inhibition above about 6.5%; inactive = the rest. The set was probably picked from earlier hits. Only a sample is shown.

In this experiment the target is Tyrosine-protein kinase ABL1 (Homo sapiens) + Ras and Rab interactor 1 (Homo sapiens) (UniProt P00519+Q13671). Kind of experiment: Rin1-Abl binding inhibitor retest, confirmation, biochemical, TR-FRET (AID 602124). The note with it: purified proteins, at 7.35 µM, stronger effect = higher value. (In general: In TR-FRET formats the signal depends on donor and acceptor labels being close together.)
Chain of Tyrosine-protein kinase ABL1 (Homo sapiens) + Ras and Rab interactor 1 (Homo sapiens) (P00519 whole entry, looked up): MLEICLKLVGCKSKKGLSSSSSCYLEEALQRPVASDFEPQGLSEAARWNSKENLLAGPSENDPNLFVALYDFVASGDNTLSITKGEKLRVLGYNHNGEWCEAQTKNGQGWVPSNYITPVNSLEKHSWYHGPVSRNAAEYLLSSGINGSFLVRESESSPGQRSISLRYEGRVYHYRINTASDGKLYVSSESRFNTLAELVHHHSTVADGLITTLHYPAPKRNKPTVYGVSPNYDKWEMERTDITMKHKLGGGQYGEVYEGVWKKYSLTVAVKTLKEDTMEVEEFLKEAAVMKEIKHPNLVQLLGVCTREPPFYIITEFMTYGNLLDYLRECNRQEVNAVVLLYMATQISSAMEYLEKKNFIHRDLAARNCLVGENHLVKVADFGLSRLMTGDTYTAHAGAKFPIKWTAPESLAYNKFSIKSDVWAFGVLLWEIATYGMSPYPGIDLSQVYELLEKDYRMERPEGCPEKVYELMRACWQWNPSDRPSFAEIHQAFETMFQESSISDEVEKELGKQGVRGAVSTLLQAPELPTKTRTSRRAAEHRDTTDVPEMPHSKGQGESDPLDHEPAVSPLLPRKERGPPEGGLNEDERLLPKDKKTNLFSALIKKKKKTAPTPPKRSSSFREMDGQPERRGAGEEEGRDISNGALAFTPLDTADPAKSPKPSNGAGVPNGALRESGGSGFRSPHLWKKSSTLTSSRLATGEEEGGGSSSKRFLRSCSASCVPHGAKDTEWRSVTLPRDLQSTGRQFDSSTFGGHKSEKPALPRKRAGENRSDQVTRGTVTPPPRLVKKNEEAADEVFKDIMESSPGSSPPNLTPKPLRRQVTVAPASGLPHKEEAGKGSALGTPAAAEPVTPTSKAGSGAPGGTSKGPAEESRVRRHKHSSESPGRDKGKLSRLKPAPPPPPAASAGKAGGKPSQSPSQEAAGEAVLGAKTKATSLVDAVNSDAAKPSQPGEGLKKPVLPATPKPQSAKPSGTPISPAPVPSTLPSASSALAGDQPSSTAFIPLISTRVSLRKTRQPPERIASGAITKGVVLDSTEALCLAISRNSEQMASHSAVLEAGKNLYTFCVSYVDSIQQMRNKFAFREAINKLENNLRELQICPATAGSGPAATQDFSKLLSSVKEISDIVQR
Chain of Tyrosine-protein kinase ABL1 (Homo sapiens) + Ras and Rab interactor 1 (Homo sapiens) (Q13671 whole entry, looked up): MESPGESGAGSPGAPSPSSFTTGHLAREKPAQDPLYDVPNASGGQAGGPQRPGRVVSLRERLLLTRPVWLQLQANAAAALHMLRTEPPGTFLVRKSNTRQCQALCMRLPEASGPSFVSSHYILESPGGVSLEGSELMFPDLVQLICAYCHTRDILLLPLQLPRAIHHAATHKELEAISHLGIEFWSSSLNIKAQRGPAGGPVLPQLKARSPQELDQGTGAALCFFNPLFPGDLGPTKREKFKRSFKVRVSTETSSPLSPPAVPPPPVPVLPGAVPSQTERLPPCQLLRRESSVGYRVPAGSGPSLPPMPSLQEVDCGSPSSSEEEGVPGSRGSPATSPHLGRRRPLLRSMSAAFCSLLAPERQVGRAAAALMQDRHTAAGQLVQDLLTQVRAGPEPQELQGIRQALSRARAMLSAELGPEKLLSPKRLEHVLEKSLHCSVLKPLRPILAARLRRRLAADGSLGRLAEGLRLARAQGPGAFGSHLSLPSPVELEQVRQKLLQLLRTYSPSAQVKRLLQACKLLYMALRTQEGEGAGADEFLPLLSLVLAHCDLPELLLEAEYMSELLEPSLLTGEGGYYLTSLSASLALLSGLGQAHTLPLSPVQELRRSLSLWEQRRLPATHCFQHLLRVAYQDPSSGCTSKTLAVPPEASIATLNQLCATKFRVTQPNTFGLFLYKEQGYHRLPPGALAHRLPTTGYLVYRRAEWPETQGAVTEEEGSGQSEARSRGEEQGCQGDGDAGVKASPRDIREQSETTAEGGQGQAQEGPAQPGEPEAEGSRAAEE
Take `O=c1ccc2c(-c3ccccc3S(=O)(=O)O)c3ccc(O)c(O)c3oc-2c1O`: the inhibition was 67% (active).

On to `CC(=O)NC(c1cccs1)c1cc(Br)c2cccnc2c1O` (stereo not given), for which the inhibition is 15.9% (active).

Turning to `Oc1c(CN2CCN(c3ccc(F)cc3)CC2)cc(Cl)c2cccnc12`, the inhibition was -0.1% (inactive).

On to `Cc1ccccc1C(=O)N1CCC(C(=O)Nc2ccc(S(=O)(=O)N(C)C(C)C)cc2)CC1`, for which the inhibition is 9.43% (active).

`CCOC(=O)N1CCN(C(=O)C2CCN(c3ncnc4c3sc3cccc(F)c34)CC2)CC1`: the inhibition is 28.5% (active).

For `O=C(Nc1ccc(S(=O)(=O)Nc2ncccn2)cc1)c1cncc(Br)c1`, the inhibition is 1.84% (inactive).

For the compound `O=C(NNc1c2ccccc2nc2ccccc12)c1cc2ccccc2cc1O`, the inhibition is 1.57% (inactive).

In the case of `CN(C)c1ccc(N/C=C/C(=O)C(F)(F)F)cc1`, the inhibition is -4.29% (inactive).

As to `Oc1cccc2cc(-c3ccncc3)cnc12`, the inhibition was 20.6% (active).

In the case of `Cc1cc(NC(=O)CSCC(=O)NC(C)c2ccccc2)no1` (stereo not given), the inhibition was 0.39% (inactive).

Consider `Cc1c(CC(=O)N2CCN(C(=O)C3COc4ccccc4O3)CC2)c(=O)oc2c(O)c(O)ccc12` (stereo not given), for which the inhibition was 8.45% (active).

As to `Cc1ccc(-n2c(SCC(=O)NCc3ccc4c(c3)OCO4)nnc2-c2cccnc2)c(C)c1`, the inhibition was 12.5% (active).

Take `O=C(c1cn(-c2ccccc2)nc1-c1cc2ccccc2oc1=O)N1CCOCC1`: the inhibition was -4.12% (inactive).

With `C#CCOCCOCCOCCNc1nc(N2CCN(C(=O)C(Cc3ccc(O)cc3)n3cc(C(N)CC(C)C)nn3)CC2)nc(N2CCN(C(=O)C(Cc3ccc(O)cc3)n3cc(C(N)C(C)CC)nn3)CC2)n1` (stereo not given), the inhibition is 13.9% (active).

Consider `Cc1ccccc1CN1C[C@@H]2C[C@@H](c3ccc4nsnc4c3)N3CCC[C@@]23C1=O`, for which the inhibition is 22% (active).

For the compound `COc1cc(C(=S)N2CCOCC2)ccc1O`, the inhibition was -2.83% (inactive).

As to `C=CCn1cc(C(=O)NCc2ccc(Cl)cc2)c(=O)c2cc(S(=O)(=O)N(CC)CC)ccc21`, the inhibition is 0.48% (inactive).

As for `CN(CC(=O)Nc1ccc(F)cc1)CC(=O)Nc1ccc(Cl)c(S(=O)(=O)N2CCOCC2)c1`, the inhibition was 0.32% (inactive).

On to `CC(CCO)Nc1nc2c([nH]1)c(=O)n(C)c(=O)n2C` (stereo not given), for which the inhibition is 1.44% (inactive).

Turning to `C=CCn1c2ccccc2c2nnc(SCc3[nH]c(=O)[nH]c3C(=O)CCCCC(=O)OCC)nc21`, the inhibition was 71.5% (active).

Turning to `CCOc1ccc(-n2c(SCC(=O)NC3CCS(=O)(=O)C3)nnc2-c2cccnc2)cc1` (stereo not given), the inhibition is 3.68% (inactive).

For the compound `COC(=O)c1ccc(COC(=O)C2CCN(S(=O)(=O)c3c(Cl)cccc3Cl)CC2)o1`, the inhibition is 16.6% (active).

`CC(OC(=O)c1ccccc1NCCO)C(=O)Nc1ccnn1C(C)C` (stereo not given): the inhibition is 53.2% (active).

In the case of `CCOc1ccc(CNC(=O)C2CCCN(c3nnc(C)c4c(C)n(-c5ccccc5)nc34)C2)cc1` (stereo not given), the inhibition is 12.6% (active).

As to `CSc1ncnc2c1ncn2CC(=O)C1CCC2C3CCC4=CC(=O)CCC4(C)C3CCC12C` (stereo not given), the inhibition is 11.9% (active).

As for `CCc1ccc(CN(C)C(C)C(=O)Nc2ccc(S(=O)(=O)N3CCCC3)cc2)cc1` (stereo not given), the inhibition is -1.11% (inactive).

As for `Nc1nc2n(n1)C(c1ccco1)CC(c1ccc(Cl)c(Cl)c1)N2` (stereo not given), the inhibition was 0.66% (inactive).

Turning to `NC1=CC(=O)C(=O)c2cccnc21`, the inhibition is 19.5% (active).

`Nc1cc(=O)c2[nH]cnc2[nH]1`: the inhibition is 18.1% (active).

With `CCc1cc2c(N3CCN(c4nnc(CC)s4)CC3)ncnc2s1`, the inhibition is 4.08% (inactive).

Take `O=C(CC1SCCNC1=O)Nc1ccc(Cl)cc1` (stereo not given): the inhibition is 12.1% (active).

`CC(C)CNS(=O)(=O)c1ccc(C(=O)Nc2ccc3c(c2)OCO3)cc1`: the inhibition is -0.58% (inactive).

As to `CC(=O)Nc1ccc(CN2CCC(Oc3ccc(C(=O)N4CCCC4)cc3)CC2)cc1`, the inhibition is 3.99% (inactive).

As to `OC[C@@H]1CN(Cc2ccc(Cl)cc2)C[C@H](n2cnc3c(NCc4ccncc4)ncnc32)O1`, the inhibition is 2.98% (inactive).

`O=C(COc1ccc(S(=O)(=O)NCCc2ccccc2)cc1)N1CCCC1`: the inhibition is -1.2% (inactive).

`Cc1cccc(N(C)C(=O)CN2C(=O)COc3ccc(S(=O)(=O)N4CCCCCC4)cc32)c1`: the inhibition is 7.15% (active).

As for `CCOC(=O)N1CCN(C(=O)C2CCCN(c3ncnc4c3sc3cccc(F)c34)C2)CC1` (stereo not given), the inhibition was 9.09% (active).

With `CCOc1ccc(S(=O)(=O)N2CCCCC2)cc1NC(=O)CN1CCCC1c1cccs1` (stereo not given), the inhibition was 0.05% (inactive).

Take `C=C1c2c(Cl)ccc(O)c2C(O)=C2C(=O)[C@]3(O)C(O)=C(C(N)=O)C(=O)[C@@H](N(C)C)[C@@H]3[C@@H](O)C12` (stereo not given in full): the inhibition was 13.9% (active).

For `CCCn1c(N)c(C(=O)CSc2nnc(-c3cccnc3)n2-c2ccc(C)cc2C)c(=O)[nH]c1=O`, the inhibition is 13.8% (active).

Turning to `NS(=O)(=O)c1ccc(CCNC(=O)Nc2ccc(Cl)cc2)cc1`, the inhibition is -1.53% (inactive).

For `Cc1nn(-c2ncc(C(F)(F)F)cc2Cl)c(=O)n1-c1ccccc1`, the inhibition was -0.89% (inactive).

For the compound `O=c1cc(CO)oc(CN2CCC(Cc3ccccc3)CC2)c1O`, the inhibition is -3.76% (inactive).

For `COc1ccc(CNC(=O)c2cc(C(=O)C3CC3)c[nH]2)cc1`, the inhibition is 1.47% (inactive).

`COCCNC(=O)Nc1ccc2nc(-c3ccco3)c(-c3ccco3)nc2c1`: the inhibition was 5.72% (inactive).

Turning to `O=C(CNCc1ccco1)Nc1cc(S(=O)(=O)N2CCOCC2)ccc1N1CCCC1`, the inhibition is -1.42% (inactive).

On to `Cc1ccc(C(NC(=O)C2CCN(CCOc3ccc(Cl)cc3Cl)CC2)c2ccccn2)cc1` (stereo not given), for which the inhibition was 0.23% (inactive).

As to `C[C@@H]1CN([C@H](C)CO)S(=O)(=O)c2ccc(C#C[C@@H](C)O)cc2O[C@@H]1CN(C)Cc1ccc(-c2ccccc2)cc1`, the inhibition is 32.5% (active).

Take `O=c1c2c(nc3n1CCCCC3)sc1c(O)cccc12`: the inhibition is 14.5% (active).

On to `O=C(Nc1ccc(OC(F)(F)F)cc1)c1ccc2c(c1)no[n+]2[O-]`, for which the inhibition is -0.65% (inactive).

Take `CN(C(=O)c1ccc(NC(=O)Cc2cccc(NC(=O)C3CCN(C(=O)c4ccccc4)CC3)c2)cc1)C1CC1`: the inhibition was 26% (active).

Turning to `Cc1cc2ccccc2n1CCNC(=O)COc1ccc2ccccc2c1`, the inhibition was 0.15% (inactive).

For `CN(Cc1c(F)cccc1Cl)C(=O)CNC(=O)c1ccc2c(c1)OCO2`, the inhibition was 45.8% (active).

Regarding `CCOC(=O)CN(C(=O)COc1nc(C)cc(C)c1C#N)c1ccc(Cl)cc1`, the inhibition is 0.28% (inactive).

Turning to `CCOC(=O)N1CCC(c2cc(=O)n(-c3ccccc3)[nH]2)CC1`, the inhibition was -2.37% (inactive).

As usually defined, the inhibition is the drop in the measured response relative to a control, in per cent.
